In PubChem BioAssay AID1159580 (chemical genetic matrix, 2015):
Hit rate of the full screen: of about 5,500 compounds, about 2,000 (36%) were called active. Not shown: some 18% with an inconclusive outcome. No stated cut-off is given here; in the data, active means normalized growth mostly below about 0.91 (no sharp cut-off); inconclusive means no clear call, values can overlap the other calls; inactive means mostly above about 0.92. The list shows a part of the results.

Experiment: chemical genetic growth profiling, strain panel (AID 1159580);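 further: tested at 20 µM; growth read once vehicle control cultures reached saturation at 30 °C; 1 = growth at the plate median or of vehicle wells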
Details: S. cerevisiae deletion strains, growth OD
[1] = locus YAR019C, strain CDC15, stronger effect = lower value
[2] = locus YBL105C, strain PKC1, stronger effect = lower value
[3] = locus YBR135W, strain CKS1, stronger effect = lower value
[4] = locus YBR136W, strain MEC1, stronger effect = lower value
[5] = locus YBR160W, strain CDC28, stronger effect = lower value
[6] = locus YDL017W, strain CDC7, stronger effect = lower value
[7] = locus YDL028C, strain MPS1, stronger effect = lower value
[8] = locus YDL101C, strain DUN1, stronger effect = lower value
[9] = locus YDL108W, strain KIN28, stronger effect = lower value
[10] = locus YDL132W, strain cdc53, stronger effect = lower value
[11] = locus YDL214C, strain PRR2, stronger effect = lower value
[12] = locus YDR052C, strain DBF4, stronger effect = lower value
[13] = locus YDR054C, strain cdc34, stronger effect = lower value
[14] = locus YDR226W, strain ADK1, stronger effect = lower value
[15] = locus YDR477W, strain SNF1, stronger effect = lower value
[16] = locus YER123W, strain YCK3, stronger effect = lower value
[17] = locus YER133W, strain GLC7, stronger effect = lower value
[18] = locus YFL009W, strain cdc4, stronger effect = lower value
[19] = locus YFL029C, strain CAK1, stronger effect = lower value
[20] = locus YFR003C, strain YPI1, stronger effect = lower value
[21] = locus YFR019W, strain FAB1, stronger effect = lower value
[22] = locus YFR028C, strain CDC14, stronger effect = lower value
[23] = locus YGR040W, strain KSS1, stronger effect = lower value
[24] = locus YGR052W, strain FMP48, stronger effect = lower value
[25] = locus YGR092W, strain DBF2, stronger effect = lower value
[26] = locus YHR030C, strain SLT2, stronger effect = lower value
[27] = locus YHR079C, strain IRE1, stronger effect = lower value
[28] = locus YHR082C, strain KSP1, stronger effect = lower value
[29] = locus YHR205W, strain SCH9, stronger effect = lower value
[30] = locus YIL147C, strain SLN1, stronger effect = lower value
[31] = locus YJL095W, strain BCK1, stronger effect = lower value
[32] = locus YJL128C, strain PBS2, stronger effect = lower value
[33] = locus YJL157C, strain FAR1, stronger effect = lower value
[34] = locus YJR016C, strain ILV3, stronger effect = lower value
[35] = locus YJR066W, strain TOR1 (second series), stronger effect = lower value
[36] = locus YJR066W, strain TOR1, stronger effect = lower value
[37] = locus YKL048C, strain ELM1, stronger effect = lower value
[38] = locus YKL067W, strain YNK1, stronger effect = lower value
[39] = locus YKL101W, strain HSL1, stronger effect = lower value
[40] = locus YKL193C, strain SDS22, stronger effect = lower value
[41] = locus YKL203C, strain TOR2, stronger effect = lower value
[42] = locus YLR113W, strain HOG1, stronger effect = lower value
[43] = locus YLR133W, strain CKI1, stronger effect = lower value
[44] = locus YLR403W, strain SFP1, stronger effect = lower value
[45] = locus YML070W, strain DAK1, stronger effect = lower value
[46] = locus YMR001C, strain CDC5, stronger effect = lower value
[47] = locus YMR205C, strain PFK2 (second series), stronger effect = lower value
[48] = locus YMR277W, strain FCP1, stronger effect = lower value
[49] = locus YNL006W, strain LST8, stronger effect = lower value
[50] = locus YNL020C, strain ARK1, stronger effect = lower value
[51] = locus YNL161W, strain CBK1, stronger effect = lower value
[52] = locus YNL183C, strain NPR1, stronger effect = lower value
[53] = locus YNL207W, strain RIO2, stronger effect = lower value
[54] = locus YNL222W, strain SSU72, stronger effect = lower value
[55] = locus YNL307C, strain MCK1 (second series), stronger effect = lower value
[56] = locus YOL078W, strain AVO1, stronger effect = lower value
[57] = locus YOL136C, strain PFK27, stronger effect = lower value
[58] = locus YOR061W, strain CKA2, stronger effect = lower value
[59] = locus YOR119C, strain RIO1, stronger effect = lower value
[60] = locus YOR231W, strain MKK1, stronger effect = lower value
[61] = locus YOR329C, strain SCD5, stronger effect = lower value
[62] = locus YPL031C, strain PHO85, stronger effect = lower value
[63] = locus YPL153C, strain RAD53, stronger effect = lower value
[64] = locus YPL204W, strain HRR25, stronger effect = lower value
[65] = locus YPL209C, strain IPL1, stronger effect = lower value
[66] = locus YPL256C, strain CLN2, stronger effect = lower value
[67] = locus YPR025C, strain CCL1, stronger effect = lower value
[68] = locus YPR106W, strain ISR1, stronger effect = lower value
[69] = locus YPR111W, strain DBF20, stronger effect = lower value
[70] = strain NNK1, stronger effect = lower value
[71] = strain TSCII, stronger effect = lower value

Measured: normalized growth

O=S(=O)(Nc1ccccc1Oc1ccccc1)c1ccc(-c2ccno2)s1
inactive: [1] 0.974 | [2] 0.961 | [3] 0.966 | [4] 0.968 | [5] 0.961 | [6] 0.969 | [7] 0.965 | [8] 0.968 | [9] 0.972 | [10] 0.964 | [11] 0.916 | [12] 0.978 | [13] 0.965 | [14] 0.968 | [15] 0.943 | [16] 0.911 | [17] 0.964 | [18] 0.96 | [19] 0.96 | [20] 0.969 | [21] 0.97 | [22] 0.963 | [23] 0.929 | [24] 0.976 | [25] 0.916 | [26] 0.961 | [27] 0.954 | [28] 0.98 | [29] 0.933 | [30] 0.969 | [31] 0.962 | [32] 0.953 | [33] 0.924 | [34] 0.964 | [35] 0.919 | [36] 1 | [37] 0.932 | [38] 0.941 | [39] 0.893 | [40] 0.962 | [41] 0.982 | [43] 0.914 | [44] 0.891 | [45] 0.906 | [46] 0.968 | [47] 0.948 | [48] 0.965 | [49] 0.973 | [50] 0.924 | [51] 0.968 | [52] 0.954 | [53] 0.966 | [54] 0.961 | [55] 0.932 | [56] 0.963 | [57] 0.908 | [58] 0.921 | [59] 0.995 | [60] 0.888 | [61] 0.968 | [62] 0.944 | [63] 0.93 | [64] 0.927 | [65] 0.965 | [66] 0.873 | [67] 0.971 | [68] 0.946 | [69] 0.929 | [70] 0.948 | [71] 0.967
active: [42] 0.769

Cc1ccc(-n2cccc2)c(NS(=O)(=O)c2ccc(-c3ccno3)s2)c1
active: [26] 0.667 | [42] 0.774 | [66] 0.791
inactive: [1] 0.94 | [2] 0.947 | [3] 0.944 | [4] 0.953 | [5] 0.938 | [6] 0.957 | [7] 0.933 | [8] 0.958 | [9] 0.937 | [10] 0.943 | [11] 0.899 | [12] 0.962 | [13] 0.941 | [14] 0.929 | [15] 0.894 | [16] 0.868 | [17] 0.902 | [18] 0.93 | [19] 0.936 | [20] 0.957 | [21] 0.976 | [22] 0.94 | [23] 0.914 | [24] 0.898 | [25] 0.76 | [27] 0.847 | [28] 0.888 | [29] 0.862 | [30] 0.941 | [31] 0.816 | [32] 0.891 | [33] 0.921 | [34] 0.941 | [35] 0.889 | [36] 0.816 | [37] 0.924 | [38] 0.885 | [39] 0.894 | [40] 0.941 | [41] 0.979 | [43] 0.923 | [44] 0.915 | [45] 0.905 | [46] 0.947 | [47] 0.918 | [48] 0.93 | [49] 0.965 | [50] 0.939 | [51] 0.953 | [52] 0.9 | [53] 0.939 | [54] 0.943 | [55] 0.9 | [56] 0.941 | [57] 0.906 | [58] 0.906 | [59] 0.923 | [60] 0.833 | [61] 0.952 | [62] 0.896 | [63] 0.872 | [64] 0.883 | [65] 0.953 | [67] 0.95 | [68] 0.932 | [69] 0.926 | [70] 0.938 | [71] 0.942
